# Measured values from PubChem BioAssay.
# Records with an inconclusive call do not appear. Activity calls are given as the source filed them. No cut-off is given here; in the data, nearly all actives have AC50 up to about 26 µM.
# Assay: viability loss in pontine glioma line – cell-based, SU-DIPG-XXV, MIPE5.0, CellTiter-Glo, qHTS, dose response (AID 1347065);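 note: cells exposed to compound for 48 hours before ATP readout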
# Conditions: CellTiter-Glo ATP luminescence
SMILES,AC50,outcome
COc1ccc2c(Oc3ccc(NC(=O)c4c(C)n(CC(C)(C)O)n(-c5ccccc5)c4=O)cc3F)ccnc2c1,20.9 µM (active),–
CC(C)(C)c1nc(-c2cccc(NS(=O)(=O)c3c(F)cccc3F)c2F)c(-c2ccnc(N)n2)s1,–,inactive
CCCn1c(=O)c2[nH]c(-c3cnn(Cc4cccc(C(F)(F)F)c4)c3)nc2n(CC)c1=O,13.2 µM (active),–
CC(=O)NCCC(=O)N[C@@H](CCC(N)=O)C(=O)N[C@@H](CO)C(=O)N[C@@H](CCC(N)=O)C(=O)N[C@@H](CCC(N)=O)C(=O)N[C@H](C(=O)N[C@@H](Cc1ccccc1)C(=O)N[C@]1(C)CCCCCC/C=C\CCC[C@@](C)(C(=O)N[C@@H](CCC(N)=O)C(=O)N[C@@H](CC(N)=O)C(N)=O)NC(=O)[C@H](CC(C)C)NC(=O)[C@H](CC(C)C)NC(=O)[C@@H](CCCNC(=N)N)NC(=O)[C@H](Cc2c[nH]c3ccccc23)NC(=O)[C@H](CC(C)C)NC(=O)[C@H](CC(N)=O)NC1=O)[C@H](C)O,–,inactive
NS(=O)(=O)c1ccc(NC2=CC(=O)c3ccccc3C2=O)cc1,11.8 µM (active),–
COc1ccc(C(=O)CC2(O)C(=O)Nc3c(Cl)ccc(Cl)c32)cc1 (centres undefined),4.17 µM (active),–
Nc1ncnc2c1c(-c1cccc(OCc3ccccc3)c1)cn2C1CC(CN2CCC2)C1 (centres undefined),0.417 µM (active),–
CC(C)(C)NC(=O)Nc1cccc(Nc2ncc(F)c(NC(C)(C)CO)n2)c1,4.68 µM (active),–
COc1ccc(-c2c(-c3ccc(O)cc3O)n[nH]c2C)cc1,–,inactive
